Outcome data for 30 molecules are collected here from PubChem BioAssay AID743293 (Broad Institute, 2014).

Entries with a potency or affinity are not part of this list. Activity calls are given as the source filed them.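 Rule for the calls: active = compounds lowering fluorescence with a fitted half-maximal concentration at or below a set limit tied to top dose; inconclusive = flat curve with 30 to 70% inhibition, or poor fit; inactive = the rest.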

Chain of Caspase-9 (Homo sapiens) (P55211 whole entry, looked up): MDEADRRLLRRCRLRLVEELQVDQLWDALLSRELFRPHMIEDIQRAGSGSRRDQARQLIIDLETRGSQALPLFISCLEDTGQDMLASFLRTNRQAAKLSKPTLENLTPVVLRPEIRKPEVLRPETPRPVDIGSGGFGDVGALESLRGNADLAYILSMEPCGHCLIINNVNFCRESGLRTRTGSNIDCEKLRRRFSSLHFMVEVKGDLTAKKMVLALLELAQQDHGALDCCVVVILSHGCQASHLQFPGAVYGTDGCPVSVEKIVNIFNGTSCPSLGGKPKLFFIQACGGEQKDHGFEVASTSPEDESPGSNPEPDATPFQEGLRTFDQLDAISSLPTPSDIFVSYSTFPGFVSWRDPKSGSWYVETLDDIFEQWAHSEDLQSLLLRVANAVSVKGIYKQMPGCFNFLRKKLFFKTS

This experiment has as its target Caspase-9 (Homo sapiens) (UniProt P55211). Kind of experiment: caspase-9 enzyme inhibition, dose response, selectivity assay for caspase-6 inhibitor project, biochemical, fluorescence, plate reader, cherry-picked samples (AID 743293). The settings on record: purified caspase-9, Z-LEHD-R110 cleavage fluorescence; series mostly up to 35 µM.
In the case of `O=C(O)CCc1ccc(-c2ccc(Br)cc2)n1CC(=O)O`, the call was inactive.

Consider `O=C(COC(=O)c1ccccc1)Nc1ncc([N+](=O)[O-])s1`, for which the outcome was inactive. In the case of `O=C(CCO)c1ccc(O)cc1` it was “inactive”. To `O=c1cc2c(=O)oc3cc(O)c(O)oc3c2c(O)c1O` belongs “inactive”; to `Cc1ccc(S(=O)c2ccc([N+](=O)[O-])c3nonc23)cc1` (stereo not given), “inactive”. In the case of `O=C(O)/C(=C\c1ccc(Cl)c([N+](=O)[O-])c1)c1ccc(S(=O)(=O)N2CCCC2)s1`, the molecule was called inactive. To `Oc1cc(O)cc(C=Cc2ccc(O)c(O)c2)c1` belongs “inactive”. In the case of `Cc1ccc(NC(=O)CN(C)C(=O)c2cccc(-n3cccc3)c2)cc1` it was “inactive”. To `O=c1oc2ccccc2c2oc3cc(O)c(O)cc3c12` belongs “inactive”; to `O=S(=O)(O)c1cc(O)c2cc(Nc3ccccc3)ccc2c1`, “inactive”; to `CCN(CC)CCCC(C)n1c2nc(=O)[nH]c(=O)c-2nc2cc(Cl)ccc21` (stereo not given), “inactive”. As for `CNS(=O)(=O)c1cccc(C(=O)OCC(=O)N2c3ccccc3NC(=O)C2(C)C)c1`, the result was inactive. To `COc1ccc([N+](=O)[O-])cc1NC(=O)CCS(=O)(=O)c1ccc(Br)cc1` belongs “inactive”; to `Cc1[nH]nc(S(=O)CC(=O)O)c1[N+](=O)[O-]` (stereo not given), “inactive”. For `O=c1c(CO)cc(CO)cc(CO)c1O`, the result was inactive. In the case of `Nc1ccc(Nc2ccccc2)c(S(=O)(=O)O)c1` it was “inactive”; in that of `CCOC(=O)c1sc2nc(OCCN3CCOCC3)cc(C)c2c1N`, “inactive”; in that of `Cc1cc(C=O)c(C)n1-c1ccc(Cl)c(C(=O)O)c1`, “inactive”. Consider `CCCN(C(=O)c1cccc(-n2cccc2)c1)c1c(N)n(Cc2ccccc2)c(=O)[nH]c1=O`, for which the outcome was inactive.

With `Cc1ccc(S(=O)(=O)Nc2csc(C)c2C(=O)O)cc1`, the molecule was classed as inactive. With `Cc1oc2c(cc(NS(=O)(=O)c3ccc(C(C)C)cc3)c3ccccc32)c1C(=O)O`, the result was inactive.

Regarding `COc1cc(-c2ccc(Nc3ccccc3C(=O)O)c(OC)c2)ccc1Nc1ccccc1C(=O)O`, the result was inactive. To `Cc1ccc(C)c(NC(=O)CN(C)C(=O)c2cccc(-n3cccc3)c2)c1` belongs “inactive”; to `CN(CC(=O)Nc1c(Cl)cccc1Cl)C(=O)c1cccc(-n2cccc2)c1`, “inactive”; to `COc1cc(NCCCCC(C)N)c2nccc(C)c2c1` (stereo not given), “inactive”. In the case of `CCCSC1=N/C(=C\c2ccc([N+](=O)[O-])o2)C(=O)S1`, the molecule was classed as inactive. Take `CCOC(=O)[C@H](Cc1c[nH]c2ccccc12)NC(=O)CN=[N+]=[N-]`: the molecule was classed as inactive. To `O=C(O)Cc1ccc(-n2cccc2)cc1` belongs “inactive”; to `O=C1CN(C(=O)COC(=O)c2ccc([N+](=O)[O-])s2)c2ccccc2N1`, “inactive”.

In the case of `O=C(O)C1Nc2c(Cl)cc(Cl)c(Cl)c2C2C=CCC12` (stereo not given), the outcome was inactive.
